The list is not random: actives were taken first. Their share in the collection is about 19%.
HT1080 IDH1KD tx: HT-1080 IDH1 knockdown cell toxicity (counter line) | Potency, µM (titrated, usually from 46.1 µM), for inactives: at the top dose activity, negative = toxicity, most hits filed as cytotoxic | HT-1080 IDH1 knockdown viability, ATP luminescence, 48 h | AID 686971 | 360,000 tested, 2% active;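 note: 0% = DMSO wells and -100% = cell-free medium wells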
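CellTiter-Glo luminescence after 48 h compound exposure at 37 degrees C of IDH1-knockdown HT-1080 cells in 5% FBS RPMI. %Activity scaled between DMSO wells and cell-free media wells, with curves fitted and assigned curve classes.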
TDP1 cell CPT: DT40-hTDP1 cell growth loss with CPT; chicken DT40 Tdp1-/-;hTDP1 cells + 20 nM CPT, ATP luminescence, 48 h; Potency, µM (series often up to 46.2 µM), for inactives: at the top dose activity change, negative = growth inhibition, hits mostly inhibitors; 420,000 tested, 12% active; note: nearly all actives have a fitted effect of over 55% in size
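Chicken DT40 Tdp1-/- cells complemented with human TDP1, 400 cells/well, exposed to compounds plus 20 nM camptothecin for at least 48 h at 37 C; viability read as ATP content by CellTiter-Glo luminescence.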
DT40 TDP1 no CPT: qHTS for Inhibitors of human tyrosyl-DNA phosphodiesterase 1 (TDP1): qHTS in cells in absence of CPT. DT40 Tdp1-/- hTDP1 cells, no CPT, ATP luminescence, 48 h. Potency, µM (series often up to 46.2 µM), for inactives: at the highest dose activity change, negative = growth inhibition, most hits filed as inhibitors. 420,000 tested, 15% active. AID 686978, 2013; note: nearly all actives have a fitted effect of over 55% in size
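Camptothecin absent (DMSO only). Human TDP1-complemented DT40 knockout cells, 400 cells/well, 37 °C for minimum 48 hr; ATP measured via CellTiter-Glo, 30 min dark incubation, luminescence.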
KB-3-1 cytotox: kills parental KB-3-1 adenocarcinoma cells; KB-3-1 viability, CellTiter-Glo ATP luminescence, 72 h; Potency, µM (doses to about 46.1 µM), most hits filed as cytotoxic; 400,000 tested, 1.4% active; AID 1347075; note: nearly all actives have a fitted effect of over 60% in size
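Using CellTiter-Glo luminescence, growth of non-resistant KB-3-1 adenocarcinoma cells is assessed 72 h after pin-tool compound addition at 37 °C. Normalized responses across the concentration series yield fitted curves.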
KB-V1 cytotox: KB-V1 MDR subline cytotoxicity; 400,000 tested, 3.4% active; Potency, µM (series often up to 46.1 µM), usual class: cytotoxic; KB-V1 MDR cells viability, CellTiter-Glo, 72 h; AID 1347076; note: nearly all actives have a fitted effect of over 60% in size
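Potencies derive from concentration-effect curves fitted to normalized luminescence (CellTiter-Glo) of KB-V1 cells treated for 72 h at 37 degrees C in phenol-red-free DMEM containing 10% FBS.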
HT1080NT lethal: kills 2HG-producing HT-1080-NT fibrosarcoma cells; Potency, µM (titrated, usually from 46.1 µM), for the others: at the highest dose activity, negative = less viability, usual class: cytotoxic; HT-1080-NT fibrosarcoma viability, CellTiter-Glo ATP luminescence, 48 h; 360,000 tested, 1.6% active;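 note: NT is the 2HG producing partner of a matched IDH1 knockdown line; 0% = DMSO-treated cells and -100% = media-only wells without cells; nearly all actives have a fitted effect of over 55% in size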
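Luminescent CellTiter-Glo readout after 48 hours of compound exposure at 37 degrees C defined viability of HT-1080-NT cells. Activity was normalized to DMSO wells and cell-free media wells; concentration-response curves were fitted and assigned curve classes.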
Numbers without * were called inactive; i = inactive; ? = inconclusive; . = no result given. Calls come from the whole dose curve; as a rule, active = well fitted curve in the direction sought with a large enough effect; inconclusive = small, poorly fitted or top-dose-only effect, or another doubt; inactive = no such curve, though single readings can be large; an effect the other way counts as inactive or inconclusive. Unless noted, % is set by controls: 0 for no effect and ±100 for the full control effect; potency is the fitted concentration of half-maximal effect.

SMILES	HT1080 IDH1KD tx	TDP1 cell CPT	DT40 TDP1 no CPT	KB-3-1 cytotox	KB-V1 cytotox	HT1080NT lethal
Cc1nc(C)n(CC(=O)NCC2Cc3cc(-c4ccsc4)cc(Cl)c3O2)n1 (stereo not given)	.	0%	?	.	.	.
CC(Sc1nc(-c2ccccc2)cc(C(F)(F)F)n1)C(=O)O (stereo not given)	-6%	?	-1%	i	i	0%
CCC(C)c1ccccc1N1CC(C(=O)N2CCN(c3ccccc3)CC2)CC1=O (stereo not given)	-13%	15µM*	23µM*	i	?	-12%
CCOc1ccc(S(=O)(=O)NCC(c2ccc(N(C)C)cc2)N2CCc3ccccc32)cc1 (stereo not given)	.	?	?	i	i	.
O=c1[nH][nH]c2cc([N+](=O)[O-])ccc12	15µM*	3.7µM*	3.7µM*	?	?	4.1µM*
CCC1(CC)C(=O)C(C)(C)C(=O)OC1c1cccs1 (stereo not given)	10%	?	21µM*	i	i	5%
CCOC(=O)N1CCN(c2cc(N)c([N+](=O)[O-])cc2F)CC1	-25%	?	?	i	23µM*	0%
CCC(C)NC(=O)C1CCC(CNS(=O)(=O)c2ccc3c(c2)N(C(C)=O)CCO3)CC1 (stereo not given)	9%	?	-17%	i	i	0%
CCOC(=O)c1sc(NC(=O)CC(C)c2ccccc2)nc1C (stereo not given)	9.2µM*	13µM*	3.7µM*	?	?	?
O=C(Nc1ccc(NC(=O)c2ccccc2F)cn1)c1ccco1	-24%	?	?	i	?	-8%
CCN1C(=O)N/C(=C/c2ccc(C)o2)C1=O	4%	23µM*	21µM*	i	i	17%
O=c1[nH][nH]c(=O)n1-c1ccccc1	12%	-3%	16%	i	i	-2%
O=c1c(-c2ccc(F)cc2)nc2cnc(Nc3ccccc3)nc2n1C[C@H]1CCCO1	.	25%	-3%	.	.	.
Cc1ccc(N2C(=O)c3[nH]nc(-c4ccc(Cl)cc4)c3C2c2ccc(F)cc2)cc1 (stereo not given)	.	15µM*	21µM*	i	?	.
COc1ccc(C2(c3ccc(OC)cc3)NC(=O)N(CC(=O)NC3(C#N)CCCCC3)C2=O)cc1	0%	7%	12%	i	?	-10%
COC(=O)c1ccc(CNC(=O)CSc2nc3ccccc3[nH]2)cc1	10%	-5%	-24%	i	i	10%
COc1ccc(C(=O)Nc2cccc(-c3cnc4ccccc4n3)c2)cc1	19%	?	?	i	i	25%
O=C1CN(C(=O)COC(=O)c2cc(Cl)ccc2[N+](=O)[O-])c2ccccc2N1	-9%	-7%	?	i	i	-1%
O=C(Nc1ccc(S(=O)(=O)N2CCCC2)cc1)c1ccc(OCC2CCCO2)cc1 (stereo not given)	?	-13%	-14%	21µM*	?	?
CCc1nnc(NC(=O)c2nc(SCc3ccccc3C)ncc2Cl)s1	.	-16%	-10%	i	i	.
Cc1ccc(OCc2ccc(C(=O)N3CCOCC3)cc2)cc1C	-3%	16µM*	21µM*	i	18µM*	?
N#C/C(=C\c1ccc(Sc2nc3ccccc3[nH]2)o1)c1ccccc1	?	?	18µM*	i	i	?
NS(=O)(=O)c1ccc(NC(=O)CN2CCN(S(=O)(=O)c3cccs3)CC2)cc1	1%	1%	-4%	i	i	4%
O=C1CC(c2cccc(Cl)c2Cl)c2cc3c(cc2N1)OCCO3 (stereo not given)	.	?	21µM*	?	i	.
Clc1ccc(N2CCN(c3ncnc4c3oc3ccccc34)CC2)cc1	7%	21µM*	14µM*	i	?	11%
SMILES	HT1080 IDH1KD tx	TDP1 cell CPT	DT40 TDP1 no CPT	KB-3-1 cytotox	KB-V1 cytotox	HT1080NT lethal
CC(C)Oc1ccc(C2CC(=O)N(c3cccc(Br)c3)C2=O)cc1 (stereo not given)	0%	-28%	-20%	i	i	4%
Cc1ccc(C(=O)NC(C)c2nnc(SCC(=O)NC3CCCC3)n2C)cc1 (stereo not given)	4%	-2%	21%	.	.	1%
O=C(Nc1ccncc1)c1ccc2c(c1)S(=O)(=O)c1ccccc1C2=O	-17%	15µM*	12µM*	?	i	-9%
CCCNC(=O)C1(C)CCN1C(=O)c1ccc(C(C)(C)C)cc1 (stereo not given)	-15%	?	15µM*	i	i	-24%
Nc1nc(Nc2ccccc2F)sc1C(=O)c1ccccc1	-27%	12µM*	?	10µM*	i	-10%
CCC(C)Nc1nc(N)c([N+](=O)[O-])c(N2CCCCCC2)n1 (stereo not given)	-11%	?	2.6µM*	i	i	-3%
c1nc(NC2CCCCCC2)c2[nH]cnc2n1	2%	10µM*	23µM*	i	i	14%
CCOc1cc2sc(N3CCC(C(=O)Nc4ccc(C)cc4C)CC3)nc2cc1Br	.	7.3µM*	21µM*	i	i	.
CCCOc1ccc(CCC(=O)N/N=C/c2ccco2)cc1	0%	-3%	-28%	i	i	2%
O=C(COc1ccc([N+](=O)[O-])cc1)Nc1cccnc1	20%	18%	12%	i	i	18%
COc1ccc(CCC(=O)N2CCN(S(=O)(=O)c3ccc(OC(F)(F)F)cc3)CC2)cc1	8%	-19%	0%	i	16µM*	0%

Screening data (PubChem BioAssay)
